Only a selection was taken, and hits are over-represented in it overall.
N370S GC: inhibits or activates N370S mutant glucocerebrosidase. P04062. N370S GC spleen homogenate, 4MU-glucoside fluorescence. Potency, µM (series often up to 59.4 µM), without a hit: top-dose activity change, negative = inhibition, usual class: inhibitors. 330,000 tested, 0.092% active. AID 2101;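 note: potency is the fitted concentration of half-maximal effect; 0% = full enzyme activity and -100% = no enzyme basal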
Apoferritin bind: binds horse apoferritin like a general anesthetic. apoferritin/1-aminoanthracene competitive binding, fluorescence. Potency, µM (highest dose often 77.5 µM), for the others: at the highest dose activity change, negative = displacement, hits mostly inhibitors. 350,000 tested, 0.074% active. AID 485281; note: potency is the fitted concentration of half-maximal effect; % is set by controls: 0 for no effect and ±100 for the full control effect; nearly all actives have a fitted effect of over 20% in size
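Probe: 1-aminoanthracene (50% saturated, PBS). Protein: horse-spleen apoferritin, 10 uM. Incubation: 10 min, room temperature. Detection: 380 nm excitation, 535 nm emission. Analysis: normalized response, four-parameter Hill.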
GRP78 ERSR act: ER stress response induction in glioma; U87-MG GRP78 promoter luciferase reporter, 16 h; Potency, µM, inactives show at the highest dose activation, hits mostly activators; 420,000 tested, 0.02% active; AID 602332; note: potency is the fitted concentration of half-maximal effect; series mostly up to about 76 µM; % of control where 0% means no effect; nearly all actives have a fitted effect of over 35% in size
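Stably transfected U87-MG human glioma cells carrying a GRP78-based luminescent sensor were seeded at 1000 cells/well, pin-dosed with compounds and incubated 16 h. Luciferase reagent was then added, and end-point luminescence was read after 10 min at room temperature.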
Integrin act MD: activates integrin-mediated alleviation for muscular dystrophy. alpha7betagal myoblasts, beta-gal FDG fluorescence, 48 h. Potency, µM (titrated, usually from 38.3 µM), inactives show at the top dose activation, usual class: activators. 350,000 tested, 0.064% active. AID 624291;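 note: potency is the fitted concentration of half-maximal effect; 100% = response of the positive control SU9516; nearly all actives have a fitted effect of over 60% in size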
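Alpha7betagal+/- myoblasts (passage 13) were plated 16-24 hr, then exposed to compounds (1:260 dilution of DMSO stock) for 48 hours at 37C. After MPER lysis, β-galactosidase reporter activity was read as FDG fluorescence (ex 480/em 540) after 30 minutes.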
CBFb RUNX1 block: inhibitors of human CBF-beta and RUNX1 interaction; Potency, µM (doses to about 59.8 µM), for inactives: top-dose activity, negative = inhibition, usual class: inhibitors; Q01196+Q13951; AlphaScreen CBFb-His/RUNX1-biotin binding, biochemical; AID 1477; 230,000 tested, under 10 active; note: % of control where 0% means no effect
Target sequence (Q01196 whole entry, looked up): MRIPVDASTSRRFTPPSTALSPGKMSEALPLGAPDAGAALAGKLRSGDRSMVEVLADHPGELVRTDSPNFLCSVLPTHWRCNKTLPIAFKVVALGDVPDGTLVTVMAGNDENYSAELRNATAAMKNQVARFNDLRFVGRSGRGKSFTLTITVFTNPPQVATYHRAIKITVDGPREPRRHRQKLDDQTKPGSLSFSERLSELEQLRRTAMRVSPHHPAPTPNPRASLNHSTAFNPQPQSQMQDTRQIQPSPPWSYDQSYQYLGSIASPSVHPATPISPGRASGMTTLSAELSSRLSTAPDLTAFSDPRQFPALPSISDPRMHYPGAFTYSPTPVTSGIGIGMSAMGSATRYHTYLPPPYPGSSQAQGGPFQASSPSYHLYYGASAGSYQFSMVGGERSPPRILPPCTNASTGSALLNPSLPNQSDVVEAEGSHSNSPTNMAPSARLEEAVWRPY
Target sequence (Q13951 whole entry, looked up): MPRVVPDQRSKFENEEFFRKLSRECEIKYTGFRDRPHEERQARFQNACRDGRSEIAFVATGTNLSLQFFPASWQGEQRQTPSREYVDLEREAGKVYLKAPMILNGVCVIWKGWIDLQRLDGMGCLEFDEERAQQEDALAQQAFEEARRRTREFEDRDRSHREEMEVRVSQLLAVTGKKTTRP
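Read-out: AlphaScreen. Format: His-CBF-beta with biotinylated RUNX1 (30 nM each) preincubated 20 min, compound 15 min, Ni-chelate plus streptavidin beads 90 min; room temperature throughout.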
ClpP mod: qHTS Assay for Activators of ClpP; ATP-dependent Clp protease proteolytic subunit (Bacillus subtilis (strain 168)), P80244; purified B. subtilis ClpP, FRET peptide cleavage, 20 min; Potency, µM (top dose mostly 57.5 µM), without a hit: top-dose activity change, negative = active; 340,000 tested, 1.9% active; AID 651965, 2013; active = well fitted falling curve with a large enough effect; inconclusive = small, poorly fitted or top-dose-only effect; inactive = no such curve, though single readings can be large or run the other way; note: potency is the fitted concentration of half-maximal effect; the source files actives as falling curves though it sought activators and does not explain the sign; nearly all actives have a fitted effect of over 65% in size
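Purified B. subtilis ClpP, 10 microg/mL final in Tris/HCl pH8 with KCl, BSA, glycerol and Tween-20, cleaved an Abz/nitrotyrosine-quenched decapeptide. Fluorescence (ex 320, em 430) was read at 0 and 20 min at room temperature. Delta was normalized to 5.8 microM ADEP and DMSO/no-enzyme controls.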
Active calls of the source: *; u = inconclusive; x = no result given; [ ] = another dose, or the depositor's remark. Unless noted, calls come from the whole dose curve; as a rule, active = well fitted curve in the direction sought with a large enough effect; inconclusive = small, poorly fitted or top-dose-only effect, or another doubt; inactive = no such curve, though single readings can be large; an effect the other way counts as inactive or inconclusive.

SMILES | N370S GC | Apoferritin bind | GRP78 ERSR act | Integrin act MD | CBFb RUNX1 block | ClpP mod
O=C(NC1CCCc2ccccc21)c1ccc(S(=O)(=O)N2CCOCC2)cc1 (stereo not drawn) | -5% | u | -4% | 2% | 6% | 1%
COc1ccc2cc3cc(C(=O)N4CCN(Cc5ccc6c(c5)OCO6)CC4)oc3nc2c1 | -10% | -8% | 1% | -20% | 1% | 32µM*
Cc1cccc(NC(=O)CC2SC(=O)N(c3ccccc3)C2=O)c1 (stereo not drawn) | -17% | u | 0% | 22% | -11% | 35µM*
COCCn1c(SCC(=O)NNC(=O)c2ccccc2)nc2ccccc2c1=O | 2% | 2% | 0% | 19% | -1% | 28µM*
N=c1c(C(=O)NCc2ccccc2)cc2c(=O)n3ccccc3nc2n1CCCN1CCOCC1 | -25% | 58% | -8% | -23% | 3% | 3.2µM*
Cc1ccc(Cl)cc1N(C)C(=O)c1cnc(N2CCOCC2)c2ccccc12 | x | 6% | -3% | x | x | -5%
COCCCNC(=O)CC(NS(=O)(=O)c1ccc(Cl)cc1)c1ccco1 (stereo not drawn) | 1% | -8% | 0% | -7% | 3% | 2%
COc1ccc(-c2ccnc(-n3ncc(C(=O)NCc4cccnc4)c3C3CC3)n2)cc1F | x | x | -6% | x | x | x
COC(=O)C[C@H]1c2cc(F)ccc2S(=O)(=O)N1C1CC1 | x | x | -3% | x | x | 0%
Oc1cc2cc(-c3csc(-c4ccc(F)cc4)n3)ccc2[nH]1 | x | x | 0% | x | x | -5%
COc1cccc(C(=O)N(Cc2cc3cc(C)ccc3[nH]c2=O)CC2CCCO2)c1 (stereo not drawn) | 26% | u | -3% | 5% | 0% | 32µM*
COc1cc2nc(N3CCCN(C)CC3)nc(NC3CCNCC3)c2cc1OC | x | x | x | x | x | 4%
O=C(NCc1nnc2n1CCN(Cc1cccc(C(F)(F)F)c1)CC2)c1ccncc1 | x | x | -4% | x | x | x
CCN(CC)C(=O)CSc1nc2nc(C)cc(C)c2c(=O)[nH]1 | 3% | -16% | -3% | -2% | 2% | 25µM*
CCC(C)NC(=O)CCCCCn1c(=O)[nH]c2cc(OC)c(OC)cc2c1=O (stereo not drawn) | 7% | -7% | 2% | -6% | 3% | 28µM*
Nc1ccc(C(=O)OCCCc2nc3ccccc3[nH]2)cc1 | 5% | -14% | 0% | 5% | 15% | 28µM*
Nc1ccc(Sc2ccc([N+](=O)[O-])cc2)cc1 | 18% | 11µM* | 2% | 2% | -14% | x
COc1ccc(-c2cc(-c3cccs3)nc(OC)c2C#N)cc1OC | 24% | -1% | -3% | -34% | u | 32µM*
CCOC(=O)c1sc2nc[nH]c(=O)c2c1C | 22% | -12% | 4% | 1% | -3% | 32µM*
CCOc1ccc2oc(C(=O)OCC(=O)NCC3CCCO3)c(C)c2c1 (stereo not drawn) | 1% | x | 2% | -12% | x | -1%
CC(=O)c1cccc(NC(=S)NC2CCCCC2)c1 | -5% | 5% | -1% | -18% | 6% | 14µM*
Cn1c(CCNC(=O)C2CC23CCN(C(=O)C2=CCCC2)CC3)nc2ccccc21 (stereo not drawn) | x | x | -2% | x | x | x
COc1cccc(CN(C(=O)c2ccco2)C2CCS(=O)(=O)C2)c1 (stereo not drawn) | -20% | 1% | 4% | -11% | x | -3%
CCCCCCCN(CC)CCCC(O)c1ccc(NS(C)(=O)=O)cc1 (stereo not drawn) | x | x | -4% | x | x | x
c1ccc(-c2cc3c(-n4cccc4)ncnc3o2)cc1 | 20% | -12% | 2% | -13% | -4% | 28µM*
SMILES | N370S GC | Apoferritin bind | GRP78 ERSR act | Integrin act MD | CBFb RUNX1 block | ClpP mod
Cc1cnc(C)c(-c2cccc3c2OC(CNC(=O)/C=C/c2ccc(F)c(F)c2)C3)n1 (stereo not drawn) | x | x | -5% | x | x | x
CN(c1cccc(NC(=O)CN2C(=O)c3ccccc3S2(=O)=O)c1)S(C)(=O)=O | -4% | 3% | -8% | -8% | 7% | 28µM*
CC(C)Cn1cc(C(=O)NCCCN2CCC(C)CC2)c2c3ccccc3n(C)c2c1=O | x | x | -2% | 6% | x | x
Cc1ccnn1CC(=O)N1CCOc2c(cc(-c3ncc(C(F)(F)F)cc3Cl)cc2OCC2CCCO2)C1 (stereo not drawn) | x | x | -3% | x | x | x
O=C1NC(=O)C(Cc2ccccc2F)(C2CCN(Cc3cccn3-c3cccnc3)CC2)N1 (stereo not drawn) | x | x | -7% | x | x | x
CCOC(=O)c1ccccc1NC(=O)c1cc2sccc2n1C | 10% | 5% | -3% | 0% | 23% | 28µM*
Cc1ccccc1C(=O)NCC(=O)OCC(=O)NC(C)C1CC2CCC1C2 (stereo not drawn) | x | x | 1% | u | x | 1%
COc1ccc(S(=O)(=O)N(C)c2ccc(C(=O)N3CCCCC3)cc2)cc1 | 2% | -9% | -4% | -30% | x | -19%
Cc1ccc(-c2nnn3c2nc(NCCc2ccc(S(N)(=O)=O)cc2)c2ccccc23)cc1 | 0% | 42% | -4% | u | -3% | 1%
C=CCn1c(SCC(=O)NCc2ccco2)nnc1-c1cccc(N(C)C)c1 | x | x | -1% | x | x | 0%
C[n+]1c(/C=C/c2ccc(N)cc2)sc2ccccc21 | x | x | 1% | x | x | -6%
COc1ccc2nc3oc(C(=O)N4CCC(C(N)=O)CC4)cc3cc2c1 | 7% | 66% | 2% | -22% | -3% | 28µM*
CCN(CC)c1nc(C#N)cc(-c2ccc(OC)cc2)n1 | 16% | -12% | -6% | 9% | u | 35µM*
N#Cc1nc(-c2ccccc2Cl)oc1N1CCOCC1 | 8% | -7% | 3% | 29% | 1% | 8.9µM*
CCCCCn1c(=O)[nH]c2cc(C(=O)NCCN(CC)CC)ccc2c1=O | 15% | -13% | -2% | -52% | 2% | 25µM*
COc1ccc(-c2nc(C#N)c(N3CCN(c4ccccc4)CC3)o2)cc1 | 7% | 0% | -3% | -4% | -9% | 5%
